# Compounds without any hit were thinned out: in the full panel of roughly 79,000, 15% have a hit. A number with no mark means an inactive call. Active and inactive are the calls of the source. Cut-off read from the data, not from the text of the source: active = growth inhibition above about 70%; inactive = the rest.
# Legend:
# [1] = NCI Yeast Anticancer Drug Screen. Data for the rad52 strain (AID 147);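 note: 0% = growth of vehicle-treated control cultures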; details: S. cerevisiae rad52 mutant growth inhibition, stronger effect = higher value
# How it was run: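 Genetically altered yeast (DNA damage repair defect) treated with compound; inhibition calculated relative to vehicle.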
# [2] = NCI Yeast Anticancer Drug Screen. Data for the wt1 strain (AID 149);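 note: 0% = growth of vehicle-treated wt1 cultures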; details: S. cerevisiae wt1 strain (SPY 50644) growth inhibition, stronger effect = higher value
# How it was run: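 Growth inhibition read against vehicle controls after compound exposure of the wt1 yeast strain.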
# [3] = NCI Yeast Anticancer Drug Screen. Data for the rad50EPP+ strain (AID 151);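 note: 0% = growth of vehicle-treated control cultures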; details: S. cerevisiae rad50 mutant strain, stronger effect = higher value
# How it was run: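 Strain rad50EPP+; compound exposure; % growth inhibition vs vehicle.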
# [4] = NCI Yeast Anticancer Drug Screen. Data for the mgt1 strain (AID 153); details: S. cerevisiae mgt1 mutant growth inhibition, stronger effect = higher value
# How it was run: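 Read-out: yeast growth inhibition vs vehicle control. Strain mgt1, drawn from a panel altered in DNA damage repair or cell cycle control.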
# [5] = NCI Yeast Anticancer Drug Screen. Data for the rad50 strain (AID 155);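 note: 0% = growth of vehicle-only cultures of the same strain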; details: S. cerevisiae rad50 strain growth inhibition, stronger effect = higher value
# How it was run: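 Readout: growth inhibition relative to vehicle-treated cultures. Compound exposure was carried out in a genetically defined yeast strain deficient in DNA damage repair.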
# [6] = NCI Yeast Anticancer Drug Screen. Data for the mec2-1 strain (AID 157); details: S. cerevisiae mec2-1 strain, stronger effect = higher value
# How it was run: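 Cells of the genetically defined mec2-1 yeast strain are incubated with test compound. Inhibition of growth is calculated against vehicle-treated controls.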
# [7] = NCI Yeast Anticancer Drug Screen. Data for the rad14 strain (AID 159);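 note: 0% = growth of vehicle-treated control cultures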; details: S. cerevisiae rad14 strain growth inhibition, stronger effect = higher value
# How it was run: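 Growth inhibition vs vehicle controls; genetically altered yeast strain (DNA damage repair defect) treated with test compounds.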
# [8] = NCI Yeast Anticancer Drug Screen. Data for the sgs1 mgt1 strain (AID 161);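 note: 0% = growth of cultures given vehicle only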; details: S. cerevisiae sgs1 mgt1 strain, stronger effect = higher value
# How it was run: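 Test agents were incubated with a DNA-repair-mutant yeast strain. Growth was then read and compared against vehicle-treated controls.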
# [9] = NCI Yeast Anticancer Drug Screen. Data for the CLN2oe strain (AID 163);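 note: 0% = growth of vehicle-only control cultures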; details: S. cerevisiae CLN2oe strain, stronger effect = higher value
# How it was run: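 Strain altered in cell-cycle control, incubated with compound; growth compared to solvent-treated controls.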
# [10] = NCI Yeast Anticancer Drug Screen. Data for the cln2 rad14 strain (AID 165);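 note: 0% = growth equal to vehicle treated cultures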; details: S. cerevisiae cln2 rad14 strain, stronger effect = higher value
# How it was run: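 The screen exposed genetically defined yeast (cln2 rad14) to test compounds and scored growth inhibition relative to vehicle-treated controls.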
# [11] = NCI Yeast Anticancer Drug Screen. Data for the bub3 strain (AID 167); details: S. cerevisiae bub3 mutant strain, stronger effect = higher value
# How it was run: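 Readout: yeast growth inhibition, expressed relative to vehicle-only wells. The test organism is a mutant strain from a panel with lesions in DNA repair or checkpoint genes.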
# [12] = NCI Yeast Anticancer Drug Screen. Data for the wt2 strain (AID 169);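 note: 0% = growth of vehicle-treated yeast cultures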; details: S. cerevisiae wt2 strain growth inhibition, stronger effect = higher value
# How it was run: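 Steps: yeast strain treated with compound; growth recorded; inhibition calculated relative to cultures given vehicle alone.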
# [13] = NCI Yeast Anticancer Drug Screen. Data for the mlh1 strain (AID 171);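 note: 0% = growth of vehicle-treated control cultures of the same strain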; details: S. cerevisiae mlh1 strain growth inhibition, stronger effect = higher value
# How it was run: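 Yeast screen: mutant strain plus compound, growth scored against vehicle control wells.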
# [14] = NCI Yeast Anticancer Drug Screen. Data for the sgs1 strain (AID 173);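 note: 0% = growth of vehicle-only control cultures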; details: S. cerevisiae sgs1 mutant, stronger effect = higher value
# How it was run: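 Inhibition of yeast growth served as the measure. The mutant strain was treated with each compound, and growth was normalised to cultures receiving vehicle alone.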
# [15] = NCI Yeast Anticancer Drug Screen. Data for the mlh1 rad18 strain (AID 175); details: S. cerevisiae mlh1 rad18 strain growth inhibition, stronger effect = higher value
# How it was run: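 Compound-treated yeast growth, normalised to vehicle controls. Strain bears defined DNA repair mutations.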
# [16] = NCI Yeast Anticancer Drug Screen. Data for the rad18 strain (AID 177); details: S. cerevisiae rad18 mutant growth inhibition, stronger effect = higher value
# How it was run: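 Inhibition values reflect reduced yeast growth compared with vehicle-treated controls, using a strain engineered with a DNA damage repair defect.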
# [17] = at 5.0 µM (retest, dose inferred, filed as 0.5)
# [18] = at 50.0 µM (retest, dose inferred, filed as 5.0)
smiles,measurement,setting,value
Cc1ccc([N+](=O)[O-])c2c(NCCC[N+](C)(C)[O-])c3ccccc3nc12,growth inhibition,[1]; at 1.2 µM,-8%
same,growth inhibition,[1]; at 3.7 µM,-4%
same,growth inhibition,[1]; at 11.0 µM,8%
same,growth inhibition,[1]; at 33.0 µM,47%
same,growth inhibition,[1]; at 100.0 µM,85% (active)
same,growth inhibition,[2]; at 1.2 µM,-5%
same,growth inhibition,[2]; at 3.7 µM,0%
same,growth inhibition,[2]; at 11.0 µM,2%
same,growth inhibition,[2]; at 33.0 µM,2%
same,growth inhibition,[2]; at 100.0 µM,2%
same,growth inhibition,[3]; at 1.2 µM,-9%
same,growth inhibition,[3]; at 3.7 µM,-10%
same,growth inhibition,[3]; at 11.0 µM,-6%
same,growth inhibition,[3]; at 33.0 µM,8%
same,growth inhibition,[3]; at 100.0 µM,54%
same,growth inhibition,[4]; at 1.2 µM,-2%
same,growth inhibition,[4]; at 3.7 µM,0%
same,growth inhibition,[4]; at 11.0 µM,-6%
same,growth inhibition,[4]; at 33.0 µM,5%
same,growth inhibition,[4]; at 100.0 µM,1%
same,growth inhibition,[5]; at 1.2 µM,4%
same,growth inhibition,[5]; at 3.7 µM,7%
same,growth inhibition,[5]; [17],-16%
same,growth inhibition,[5]; at 11.0 µM,3%
same,growth inhibition,[5]; at 33.0 µM,38%
same,growth inhibition,[5]; [18],44%
same,growth inhibition,[5]; at 50.0 µM,61.2%
same,growth inhibition,[5]; at 100.0 µM,81% (active)
same,growth inhibition,[6]; at 1.2 µM,-15%
same,growth inhibition,[6]; at 3.7 µM,-10%
same,growth inhibition,[6]; [17],11%
same,growth inhibition,[6]; at 11.0 µM,-14%
same,growth inhibition,[6]; at 33.0 µM,-1%
same,growth inhibition,[6]; [18],64%
same,growth inhibition,[6]; at 50.0 µM,1.6%
same,growth inhibition,[6]; at 100.0 µM,82% (active)
same,growth inhibition,[7]; at 1.2 µM,11%
same,growth inhibition,[7]; at 3.7 µM,15%
same,growth inhibition,[7]; at 11.0 µM,43%
same,growth inhibition,[7]; at 33.0 µM,91% (active)
same,growth inhibition,[7]; at 100.0 µM,96% (active)
same,growth inhibition,[8]; [17],6%
same,growth inhibition,[8]; [18],62%
same,growth inhibition,[8]; at 50.0 µM,56.8%
same,growth inhibition,[9]; at 1.2 µM,-16%
same,growth inhibition,[9]; at 3.7 µM,-9%
same,growth inhibition,[9]; at 11.0 µM,-17%
same,growth inhibition,[9]; at 33.0 µM,-21%
same,growth inhibition,[9]; at 100.0 µM,10%
same,growth inhibition,[10]; [17],18%
same,growth inhibition,[10]; [18],91% (active)
same,growth inhibition,[10]; at 50.0 µM,77.8% (active)
same,growth inhibition,[11]; at 1.2 µM,-11%
same,growth inhibition,[11]; at 3.7 µM,-4%
same,growth inhibition,[11]; [17],-22%
same,growth inhibition,[11]; at 11.0 µM,-20%
same,growth inhibition,[11]; at 33.0 µM,-13%
same,growth inhibition,[11]; [18],3%
same,growth inhibition,[11]; at 50.0 µM,-36%
same,growth inhibition,[11]; at 100.0 µM,-17%
same,growth inhibition,[12]; at 1.2 µM,0%
same,growth inhibition,[12]; at 3.7 µM,-4%
same,growth inhibition,[12]; at 11.0 µM,4%
same,growth inhibition,[12]; at 33.0 µM,8%
same,growth inhibition,[12]; at 100.0 µM,10%
same,growth inhibition,[13]; at 1.2 µM,26%
same,growth inhibition,[13]; at 3.7 µM,11%
same,growth inhibition,[13]; at 11.0 µM,10%
same,growth inhibition,[13]; at 33.0 µM,-12%
same,growth inhibition,[13]; at 100.0 µM,27%
same,growth inhibition,[14]; at 1.2 µM,-7%
same,growth inhibition,[14]; at 3.7 µM,6%
same,growth inhibition,[14]; at 11.0 µM,31%
same,growth inhibition,[14]; at 33.0 µM,66%
same,growth inhibition,[14]; at 100.0 µM,81% (active)
same,growth inhibition,[15]; [17],31%
same,growth inhibition,[15]; [18],82% (active)
same,growth inhibition,[15]; at 50.0 µM,45.1%
same,growth inhibition,[16]; at 1.2 µM,22%
same,growth inhibition,[16]; at 3.7 µM,76% (active)
same,growth inhibition,[16]; at 11.0 µM,90% (active)
same,growth inhibition,[16]; at 33.0 µM,94% (active)
same,growth inhibition,[16]; at 100.0 µM,94% (active)
COc1cccc(/C=C2\S/C(=N/Nc3nc(-c4ccc([N+](=O)[O-])cc4)cs3)NC2=O)c1O,growth inhibition,[1]; at 1.2 µM,15%
same,growth inhibition,[1]; at 3.7 µM,21%
same,growth inhibition,[1]; at 11.0 µM,58%
same,growth inhibition,[1]; at 33.0 µM,72% (active)
same,growth inhibition,[1]; at 100.0 µM,80% (active)
same,growth inhibition,[2]; at 1.2 µM,-78%
same,growth inhibition,[2]; at 3.7 µM,7%
same,growth inhibition,[2]; at 11.0 µM,22%
same,growth inhibition,[2]; at 33.0 µM,42%
same,growth inhibition,[2]; at 100.0 µM,57%
same,growth inhibition,[3]; at 1.2 µM,33%
same,growth inhibition,[3]; at 3.7 µM,63%
same,growth inhibition,[3]; at 11.0 µM,89% (active)
same,growth inhibition,[3]; at 33.0 µM,96% (active)
same,growth inhibition,[3]; at 100.0 µM,94% (active)
same,growth inhibition,[4]; at 1.2 µM,9%
same,growth inhibition,[4]; at 3.7 µM,23%
same,growth inhibition,[4]; at 11.0 µM,39%
same,growth inhibition,[4]; at 33.0 µM,59%
same,growth inhibition,[4]; at 100.0 µM,56%
same,growth inhibition,[5]; at 1.2 µM,2%
same,growth inhibition,[5]; at 3.7 µM,11%
same,growth inhibition,[5]; [17],-1%
same,growth inhibition,[5]; at 11.0 µM,43%
same,growth inhibition,[5]; at 33.0 µM,73% (active)
same,growth inhibition,[5]; [18],84% (active)
same,growth inhibition,[5]; at 50.0 µM,97% (active)
same,growth inhibition,[5]; at 100.0 µM,80% (active)
same,growth inhibition,[6]; at 1.2 µM,1%
same,growth inhibition,[6]; at 3.7 µM,12%
same,growth inhibition,[6]; [17],-4%
same,growth inhibition,[6]; at 11.0 µM,39%
same,growth inhibition,[6]; at 33.0 µM,79% (active)
same,growth inhibition,[6]; [18],52%
same,growth inhibition,[6]; at 50.0 µM,94.2% (active)
same,growth inhibition,[6]; at 100.0 µM,83% (active)
same,growth inhibition,[7]; at 1.2 µM,0%
same,growth inhibition,[7]; at 3.7 µM,3%
same,growth inhibition,[7]; at 11.0 µM,6%
same,growth inhibition,[7]; at 33.0 µM,20%
same,growth inhibition,[7]; at 100.0 µM,43%
same,growth inhibition,[8]; [17],0%
same,growth inhibition,[8]; [18],76% (active)
same,growth inhibition,[8]; at 50.0 µM,95.7% (active)
same,growth inhibition,[9]; at 1.2 µM,6%
same,growth inhibition,[9]; at 3.7 µM,25%
same,growth inhibition,[9]; at 11.0 µM,63%
same,growth inhibition,[9]; at 33.0 µM,90% (active)
same,growth inhibition,[9]; at 100.0 µM,93% (active)
same,growth inhibition,[10]; [17],33%
same,growth inhibition,[10]; [18],85% (active)
same,growth inhibition,[10]; at 50.0 µM,76.7% (active)
same,growth inhibition,[11]; at 1.2 µM,7%
same,growth inhibition,[11]; at 3.7 µM,33%
same,growth inhibition,[11]; [17],82% (active)
same,growth inhibition,[11]; at 11.0 µM,62%
same,growth inhibition,[11]; at 33.0 µM,90% (active)
same,growth inhibition,[11]; [18],97% (active)
same,growth inhibition,[11]; at 50.0 µM,97% (active)
same,growth inhibition,[11]; at 100.0 µM,94% (active)
same,growth inhibition,[12]; at 1.2 µM,-2%
same,growth inhibition,[12]; at 3.7 µM,23%
same,growth inhibition,[12]; at 11.0 µM,76% (active)
same,growth inhibition,[12]; at 33.0 µM,94% (active)
same,growth inhibition,[12]; at 100.0 µM,92% (active)
same,growth inhibition,[13]; at 1.2 µM,-1%
same,growth inhibition,[13]; at 3.7 µM,6%
same,growth inhibition,[13]; at 11.0 µM,30%
same,growth inhibition,[13]; at 33.0 µM,63%
same,growth inhibition,[13]; at 100.0 µM,74% (active)
same,growth inhibition,[14]; at 1.2 µM,5%
same,growth inhibition,[14]; at 3.7 µM,19%
same,growth inhibition,[14]; at 11.0 µM,50%
same,growth inhibition,[14]; at 33.0 µM,77% (active)
same,growth inhibition,[14]; at 100.0 µM,76% (active)
same,growth inhibition,[15]; [17],10%
same,growth inhibition,[15]; [18],89% (active)
same,growth inhibition,[15]; at 50.0 µM,95.3% (active)

# Source: PubChem BioAssay (NCI)
